# Source: PubChem BioAssay (The Scripps Research Institute Molecular Screening Center)
# A selection: hits, their analogues and other compounds. The true share with any hit is near 4.8%.
# hcDAF-12 act = H. contortus DAF-12 activation, primary screen. 370,000 compounds, 1.4% hits. activation, % at 6.8 µM. AID 652067. HEK293 hcDAF-12 lit1-tk-luc reporter, luminescence; 0% DMSO, 100% Δ7-dafachronic acid;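 active = activation above the mean of all tested compounds plus 3 SD, cut at about 5.5% in these data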;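 note: 100% = response to 3 µM Δ7-dafachronic acid high control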
# DAX1 inh-1 = DAX1 (NR0B1) inhibition, primary screen | 370,000 compounds, 1.1% hits | HEK293T StAR-luciferase reporter, SF-1/DAX-1 repression relief | inhibition, % at 6.8 µM | AID 652010;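 active = inhibition above the mean over all tested compounds plus 3 SD, cut at about 3.6% in these data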;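 note: 0% = DAX-1 cells with DMSO and 100% = cells lacking DAX-1 with DMSO; higher inhibition means more luminescence from relief of DAX-1 repression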
# ssDAF-12 act = S. stercoralis DAF-12 activation, primary screen | HEK293 ssDAF-12/GRIP1 lit1-tk-luc reporter, luminescence; % of 3 µM dafachronic acid response | activation, % at 6.8 µM | 370,000 compounds, 1% hits;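 active = activation above the mean over all tested compounds plus 3 SD, cut at about 0.9% in these data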;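 note: 0% = DMSO-only wells and 100% = 3 µM delta7-dafachronic acid wells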
# DAX1 inh-2 = NR0B1 (DAX1) inhibition; P51843; HEK293 Gal4-DAX1 luciferase reporter, luminescence; inhibition, % at 6.75 µM; 340,000 compounds, 0.99% hits;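 active = inhibition above the mean over all tested compounds plus 3 SD, cut at about 4.2% in these data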;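 note: 0% = DAX1-transfected cells with DMSO and 100% = empty-vector control cells with DMSO; inhibition shows as a rise in luminescence from relieved DAX1 repression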
# Target sequence (P51843 207-470 limits assumed): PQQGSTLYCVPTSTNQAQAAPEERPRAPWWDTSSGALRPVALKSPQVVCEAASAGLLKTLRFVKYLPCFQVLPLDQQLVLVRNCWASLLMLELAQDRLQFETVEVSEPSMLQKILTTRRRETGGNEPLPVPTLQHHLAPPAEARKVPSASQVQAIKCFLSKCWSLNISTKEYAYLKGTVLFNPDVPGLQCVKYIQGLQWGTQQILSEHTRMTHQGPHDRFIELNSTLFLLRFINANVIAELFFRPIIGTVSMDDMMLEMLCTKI
# SMARCA2 activ = increases SMARCA2 function in MMTV reporter cells. MG213 cells, MMTV-luciferase reporter, dexamethasone, overnight. activation, % at 9.1 µM. 370,000 compounds, 1% hits; in the data active = activation above about 7.8%;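 note: 0% = vehicle wells and 100% = reference activator wells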
# hgDAF12 agonist = activates the H. glycines DAF-12 receptor ligand-binding domain | HEK293 GAL4-hgDAF12 UAS-luciferase reporter, agonist luminescence; normalized to butyrate control | activation, % at 6.8 µM | 370,000 compounds, 1.8% hits | AID 687014;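 active = activation above a cutoff set at the mean of all screened compounds plus 3 SD, cut at about 10% in these data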;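 note: 0% = DMSO wells and 100% = sodium butyrate wells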
# SMARCA2 act conf = SMARCA2 activation, confirmation screen | shares compounds with SMARCA2 activ | MG213 cells, MMTV-luciferase with dexamethasone, luminescence, overnight; MG213 cells expressing E1A, Rb sequestered; DMSO wells 0%, reference activator 100% | activation, % at 9.1 µM | 3,500 compounds, 30% hits;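 active = activation above its plate's cutoff, the mean activation of tested wells plus 3 SD, cut at about 7.9% in these data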
# VP16 Luc act = counter-screen for SMARCA2 activators: GAL4-VP16 luciferase reporter activation | AID 686939 | activation, % at 9.1 µM | HEK293 GAL4-VP16 pG5luc reporter, luciferase luminescence; scaled: DMSO wells 0%, SAHA wells 100% | 3,500 compounds, 41% hits | shares compounds with SMARCA2 activ;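 active = activation above the solvent-only control well mean plus 3 SD, averaged across control plates, cut at about 5.2% in these data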
# An asterisk follows results filed as active; nt = no result given.
SMILES,hcDAF-12 act,DAX1 inh-1,ssDAF-12 act,DAX1 inh-2,SMARCA2 activ,hgDAF12 agonist,SMARCA2 act conf,VP16 Luc act
Cc1ccc2cccc(OCCCOc3ccccc3F)c2n1,-3.3,-0.5,-0.7,0.2,-2.9,-0.2,nt,nt
COc1cccc(-c2nnc(SCc3cccnc3)o2)c1,1.6,1.3,-1.1,2.1,10.1*,6.0,6.3,6.6*
O=C(CSc1nnc(-c2cccs2)o1)c1cccs1,2.3,1.0,-1.2,1.4,8.0*,6.4,11.9*,7.0*
CCOC(=O)c1cnc(-c2ccccc2O)nc1Cl,0.7,-0.2,-1.3,-0.2,8.1*,1.0,3.7,3.9
O=C(Nc1sc2c(c1C(=O)NCc1ccco1)CCCC2)c1ccc2c(c1)OCO2,0.9,1.5,-1.6,1.2,8.9*,4.3,3.7,8.3*
CCCc1cnc(N2CCN(C(=O)c3ccc(F)cc3)CC2)nc1,-3.7,-0.8,-1.6,-0.8,-0.5,-4.4,nt,nt
Fc1ccccc1/C=N/Nc1ncnc2nc[nH]c12,-0.7,3.8*,-0.8,2.4,9.6*,1.0,16.6*,5.8*
Cc1ccc(C(=O)O/N=C(\N)Cc2cccs2)cc1[N+](=O)[O-],1.9,0.7,-0.3,0.0,8.2*,7.8,2.6,2.6
Cn1sc(NC(=O)c2ccc(Cl)cc2)nc1=O,3.5,1.1,-0.4,-0.3,8.4*,2.6,2.8,10.9*
COc1ccc(Cl)cc1C(=O)NNC(=O)c1cccs1,1.6,2.7,0.0,2.9,12.3*,8.9,2.5,4.8
CCCCOc1ccc(C(=O)NCCc2ccccc2)cc1,2.0,1.7,1.1*,3.0,8.4*,6.2,7.7,12.6*
O=C(N/N=C/c1ccccn1)c1cccc([N+](=O)[O-])c1,-0.5,-0.4,-1.5,0.4,10.8*,2.6,1.5,3.5
CN1CCN(C(=S)NC(=O)c2cccc([N+](=O)[O-])c2)CC1,-0.4,0.9,-1.2,0.1,6.7,-1.2,nt,nt
Cc1nc(NCCC(C)C)c2nnn(Cc3ccccc3)c2n1,-0.4,0.4,-1.6,0.6,-4.2,1.7,nt,nt
Cc1ccc(/C=C2\SC(=S)N(CC3CCCO3)C2=O)o1 (stereo unspecified),-1.5,-0.2,-1.1,0.7,1.7,-2.5,nt,nt
Cc1cc(C(=O)Nc2cccc(-c3ccc(N4CCOCC4)nn3)c2)ccc1[N+](=O)[O-],2.9,-1.8,-1.3,2.2,3.9,-0.2,nt,nt
COc1cccc(C(=O)Nc2nnc(-c3cccs3)s2)c1,2.8,1.6,0.2,2.1,8.3*,10.6*,11.6*,13.5*
O=C(Nc1ccccc1F)c1csc([C@@H]2C[C@H](O)[C@@H](CO)O2)n1,-1.1,1.4,-0.5,nt,10.6*,2.5,-0.1,-1.4
CC(=O)N1CCN(c2ccc(NC(=O)c3ccc(C)cc3)cc2)CC1,-1.9,-0.3,-1.4,0.0,3.7,-0.3,nt,nt
Cc1cn([C@H]2C[C@H](O)[C@@H](CNCc3cc(Cl)ccc3OCc3ccc(Cl)cc3)O2)c(=O)[nH]c1=O,0.1,0.0,-1.1,-0.3,-2.1,-1.1,nt,nt
COc1ccc(OCc2cccc(C(=O)Nc3ccc(CN4CCCCC4)cc3)c2)cc1,3.6,2.7,-0.6,-2.2,9.9*,9.9,9.4*,13.6*
COc1ccc(NC(=O)C/C(C)=N/NC(=O)c2ccccn2)c(OC)c1,4.5,2.8,-0.2,0.9,10.0*,12.0*,2.2,5.8*
COc1ccc(-c2cn(-c3ccc(C)cc3)c(=O)n2CC(=O)Nc2ccc(OC)cc2OC)cc1,1.2,-0.5,0.7,1.4,8.8*,-3.2,-3.6,2.8
CC(=O)Nc1cccc(/C(C)=N/NC(=O)c2ccc(O)cc2)c1,-0.5,-0.5,-1.8,3.2,8.1*,5.9,2.6,1.5
COc1ccc2c(c1)c1ccccc1n2C,-2.4,0.0,-1.0,-0.6,8.9*,-0.1,-2.5,1.8
SMILES,hcDAF-12 act,DAX1 inh-1,ssDAF-12 act,DAX1 inh-2,SMARCA2 activ,hgDAF12 agonist,SMARCA2 act conf,VP16 Luc act
Cc1ccc2nsnc2c1NC(=O)c1sc2ccccc2c1Cl,-0.1,-0.4,-1.8,-0.4,-3.0,0.1,nt,nt
CCN(CC)c1ccc2cc(C(=O)c3cccs3)c(=O)oc2c1,1.2,2.4,-0.9,nt,8.3*,10.2,9.5*,1.3
CCCCn1c(N)c(N(CC(C)C)C(=O)c2oc3ccc(OCC)cc3c2C)c(=O)[nH]c1=O,1.3,-1.6,-1.3,0.4,-3.5,-2.6,nt,nt
CCc1ccccc1NNC(=O)c1cc(C)on1,0.0,-0.2,-0.6,0.5,-3.0,0.9,nt,nt
CN(CC(=O)Nc1cccc(Cl)c1)C1=NS(=O)(=O)c2ccccc21,-0.2,-0.6,-0.8,-0.3,2.5,-2.8,nt,nt
Cc1ccc(S(=O)(=O)/N=C(/c2ccccc2)N2CCOCC2)cc1,-0.7,0.1,-0.9,0.0,8.2*,-1.3,-2.1,0.8
CCOC(=O)NC(=O)CSc1nc2ccc(C)cc2[nH]1,0.5,0.6,-0.6,-0.4,-1.3,4.4,nt,nt
COc1ccc(N2CCN(C(=O)c3ccc4c(c3)CCN4S(=O)(=O)c3ccccc3)CC2)cc1,-1.7,-0.2,-1.3,-0.7,-0.3,-1.1,nt,nt
Cc1ccnc(NC(=O)c2sc3cc(Cl)ccc3c2Cl)c1,0.4,0.5,-0.6,0.8,6.1,7.0,nt,nt
O=C(Nc1cccc([N+](=O)[O-])c1)c1ccc([N+](=O)[O-])o1,0.0,-4.4,-1.5,-1.8,15.3*,-5.2,19.4*,2.0
O=C1CCC(C(=O)N2CCC(CO)CC2)CN1Cc1ccc(Cl)cc1 (stereo unspecified),2.2,1.8,-0.1,-0.2,-2.5,-0.9,nt,nt
O=C(O)CSCC(=O)NC1CCCc2ccccc21 (stereo unspecified),1.7,0.4,-2.0,-0.2,6.0,-2.3,nt,nt
COc1cc(COCC(O)CN2CCN(CCN3C(=O)c4cccc5cccc(c45)C3=O)CC2)cc(OC)c1OC (stereo unspecified),-3.8,0.3,-0.9,-1.0,0.7,0.1,nt,nt
O=C(COC(=O)c1ccc2c(c1)OCO2)Nc1ccccc1OC(F)F,0.1,-2.2,-0.8,-1.0,2.9,2.1,nt,nt
C=CCNc1ccc(C(=O)O)cc1,-1.2,-0.1,-0.9,-0.7,9.7*,-0.7,3.4,-1.3
O=C(COC(=O)Cn1nnc2ccccc21)NC1CCCC1,-0.8,0.6,0.1,0.0,9.9*,1.0,0.6,0.9
Fc1cccc(F)c1-n1c(CN2CCOCC2)csc1=S,-0.6,-0.5,-1.6,-0.4,8.7*,1.5,-0.7,-0.8
